According to PubChem BioAssay (NCI):
The panel holds about 83,000 compounds, 20% with a hit somewhere; the sample as a whole holds those more often.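 Assay: single dose, 48 h. Readout: percent growth (0 = no net growth; negative = cell death). Active: <10.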 Active and inactive are the calls of the source.

tested on: M14 melanoma; assay: NCI-60 one-dose screen, 48 h (100 = growth as untreated, 0 = no growth, -100 = all killed); details: 10 µM unless noted

Structure (SMILES) | growth
C/C(CCC(=O)O)=N/Nc1ccc([N+](=O)[O-])cc1 | 24.3% (inactive)
Nc1nc2c(c3ncncc13)C(c1cccc(C(F)(F)F)c1)Cc1ncncc1-2 (stereo not drawn) | 11.4% (inactive)
COc1ccc(-c2nc(SCC(C)C)nc(Nc3ccc([N+](=O)[O-])cc3)c2C#N)cc1 | 103% (inactive)
Cn1c2c(cc(S(=O)(=O)c3ccccc3)c1=O)CCc1c-2cnn1-c1ccc(Cl)cc1 | 64% (inactive)
Nc1nc2c(c3cnccc13)C(c1cccc(Cl)c1)Cc1cnccc1-2 (stereo not drawn) | 1.08% (active)
CCCCCSc1ccc2nc(NC(=O)OCCC)sc2c1 | 23.1% (inactive)
CCCCCSc1ccc2nc(NC(=O)OCC)sc2c1 | 11.9% (inactive)
Cc1c(Cc2ccccc2)c(=O)oc2c(C)c(OCc3n[nH]c(=S)o3)ccc12 | 99.3% (inactive)
CCOC(=O)c1c(C)oc2ncnc(Nc3ccc(C(=O)NCCc4ccccc4)cc3)c12 | 81.3% (inactive)
C=C(C)[C@@H]1CC[C@]2(COC(=O)c3ccccc3C(=O)O)CC[C@]3(C)[C@H](CC[C@@H]4[C@@]5(C)CCCNC(C)(C)[C@@H]5CC[C@]43C)[C@@H]12 | 61.7% (inactive)
O=C(CCCC(=O)Nc1ccc(Cn2nnc3cc(Cl)c(Cl)cc32)cc1)Nc1ccc(CN2N=NC3C=C(Cl)C(Cl)=CC32)cc1 (stereo not drawn) | 87.2% (inactive)
CCS(=O)(=O)OCCO[C@H]1Cc2cc3ccc(=O)oc3cc2OC1(C)C | 104% (inactive)
O=C1Nc2ccccc2/C1=C/c1cn(CC(O)Cn2cc(/C=C3\C(=O)Nc4ccccc43)c3ccccc32)c2ccccc12 (stereo not drawn) | -81.4% (active)
